Shown are actives, neighbours in structure and some others; about 4.4% of the full set was active somewhere.
tim10-1 inh: tim10-1 yeast growth inhibition; 330,000 tested, 2.2% active; inhibition, % at 20 µM; S. cerevisiae tim10-1 ts strain growth, BacTiter-Glo, 24 h;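 active = inhibition of at least 40%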;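 also: mutant grown at 25 °C; 0% = DMSO wells with yeast and 100% = wells holding no yeast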
tim23-1 inh: growth inhibitors of tim23-1 mutant yeast; S. cerevisiae tim23-1 growth, BacTiter-Glo luminescence, 24 h; AID 463212; 330,000 tested, 1.3% active; inhibition, % at 20 µM;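 active = growth inhibition of the mutant yeast at or above 50%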;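 also: temperature-sensitive mutant grown at 25 °C; plate controls were DMSO-treated mutant yeast for no effect and medium wells lacking yeast for full effect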
Mot1-301 SUMO: SUMOylation pathway inhibition by Mot1-301 growth rescue; S. cerevisiae Mot1-301 growth rescue, ATP luminescence, 38.5C; percent above DMSO median, 100 means doubled; growth rescue, % at 18.8 µM; 320,000 tested, 1% active; AID 2716;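 active = every valid replicate shows activation above 250% relative to neutral control wells; inactive = the rest, any valid replicate at or below 250%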;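 also: OY570 slx delta 5 strain wells were the positive control but not used for scaling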
TIM10 inh: TIM10 yeast growth inhibition; S. cerevisiae TIM10 strain growth, BacTiter-Glo luminescence, 24 h; inhibition, % at 10 µM; 330,000 tested, 1.4% active; AID 463195;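 active = inhibition of 40% or more at the single tested concentration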;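 also: wild-type TIM10 isogenic control strain grown at permissive 25 °C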
PfHsp90 yeast 2: inhibits growth of yeast expressing Plasmodium falciparum Hsp90 | 310,000 tested, 0.32% active | S. cerevisiae expressing PfHsp90, BacTiter-Glo ATP, 48 h; yeast lacking PDR1 and PDR3 efflux regulators | inhibition, % at 9.4 µM | AID 504621;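 active = every replicate shows inhibition above about 80%, whatever the replicate mean, limit read from the data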;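 also: 0% = DMSO neutral controls and 100% = 20 µM radicicol positive controls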
tim10-1 confirm: tim10-1 yeast growth inhibition, confirmed; inhibition, % at 20 µM; 7,400 tested, 56% active; S. cerevisiae tim10-1 ts strain growth, BacTiter-Glo, 24 h; shares compounds with tim10-1 inh;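 active = inhibition of yeast growth at or above a set limit in either of two repeat tests at 20 µM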;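 also: tim10-1 mutant grown at permissive 25 °C to find synthetic lethal compounds; 0% = DMSO yeast wells and 100% = medium wells without yeast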
* = called active by the depositor; u = inconclusive; x = not tested or not shown.

SMILES	tim10-1 inh	tim23-1 inh	Mot1-301 SUMO	TIM10 inh	PfHsp90 yeast 2	tim10-1 confirm
COc1ccc(C(CNC(=O)c2cc(C)oc2C)N2CCOCC2)cc1 (centres undefined)	45.1*	16.9	7.7	2.1	26.6	-1.3
COc1ccc(OC(=O)COc2cc(C)ccc2C)cc1	-8.2	-4.1	19.4	-1.4	-20.2	x
Cc1ccc(S(=O)(=O)N2CCOCC2)cc1C(=O)N1CCN(c2ncccn2)CC1	3.5	2.2	x	1.0	3.5	x
CCCCn1c(N)c(N(CCC(C)C)C(=O)C2CC(=O)N(c3ccc(OC)cc3OC)C2)c(=O)[nH]c1=O (centres undefined)	8.0	-11.3	-4.7	0.8	23.6	x
Cc1onc(-c2ccccc2)c1C(=O)NCC(=O)Nc1cc(Cl)ccc1Cl	14.4	39.0	-4.9	26.3	0.8	x
O=[N+]([O-])/C(C(Cl)=C(Cl)Cl)=C(/Sc1ccccc1)N1CCCCC1	40.7*	42.1	-7.1	25.9	-0.7	45.0*
c1ccc(N/N=C(\Cc2ncc[nH]2)c2ccccc2)cc1	13.3	20.6	11.2	20.1	14.5	x
CN1CCN(Cc2cc(COCc3ccccc3)c3cccnc3c2O)CC1	46.9*	10.4	-12.5	8.8	17.5	25.1
O=C(Nc1nnc(-c2ccccn2)o1)c1ccc(Br)cc1	46.1*	29.4	-2.3	14.3	-38.0	28.6
Cc1cccc(C)c1NC(=S)NCCSc1ccc(Cl)cc1	41.7*	16.6	0.4	31.1	1.6	23.5
Cc1sc2ncnc(N3CCC(C(=O)N4CC(C)SC4=Nc4ccc(Cl)cc4)CC3)c2c1C (centres undefined)	x	x	x	x	-10.3	x
CN=C(Nc1cc(Cl)ccc1Cl)SC1CC(=O)N(c2ccc(C(=O)OC)cc2)C1=O (centres undefined)	43.6*	41.6	-11.7	14.5	x	41.8*
CC12CCC(=O)N1C(C(=O)OCc1c(Cl)cccc1Cl)CS2 (centres undefined)	-10.2	30.2	-12.5	19.1	-23.1	x
CC(=C\c1ccco1)/C=C(\C#N)C(=O)NCCc1c[nH]c2ccccc12	43.2*	30.9	10.2	37.8	19.5	42.3*
Cc1cc(-c2nnc(CCC(=O)NCC(C)c3ccccc3)o2)no1 (centres undefined)	1.6	5.5	10.7	7.1	-9.4	x
CN(C)c1ccc(/C=C(/NC(=O)c2ccccc2)C(=O)NCCCn2ccnc2)cc1	-23.2	-9.9	-20.7	0.1	-6.6	x
C=C(C)COc1ccc(-c2[nH]ncc2Oc2ccc(OC)cc2)c(O)c1	-15.5	43.5	215.2	28.5	u	x
Cc1cc2occ(CC(=O)N(CC(C)C)c3c(N)n(Cc4ccccc4)c(=O)[nH]c3=O)c2cc1C	8.8	10.5	2.4	12.2	-15.3	x
COc1ccc(C(=O)NNc2ccccc2)cc1	-16.4	13.3	177.1	-2.8	7.6	x
CSCCC(NC(=O)c1ccco1)C(=O)N(C)CC(=O)Nc1c(Cl)cccc1Cl (centres undefined)	-18.0	-2.6	7.9	6.3	-7.9	x
O=C(CSc1nnc(CCc2ccccc2)n1-c1ccc(Cl)cc1)NCc1ccccc1	43.0*	1.3	-3.5	15.7	2.7	12.0
COc1cc([C@@H]2CC=C(C(=O)O)[C@H](c3ccc(F)cc3)N2S(=O)(=O)c2ccc(C)cc2)cc(OC)c1OC	14.0	13.4	-1.8	8.9	12.1	x
CCOc1cc2c(C#N)c(N3CCCC3)nc(N)c2c(N)n1	1.0	17.6	12.1	0.5	3.7	x
COc1cccc(-c2nc(C#N)c(N3CCN(C(=O)c4ccco4)CC3)o2)c1	23.1	32.7	2.0	2.6	3.8	x
Cc1onc(-c2cccc(Cl)c2Cl)c1C(=O)O/N=C(\N)c1ccc([N+](=O)[O-])o1	44.1*	39.9	-6.0	38.2	-9.3	2.5
SMILES	tim10-1 inh	tim23-1 inh	Mot1-301 SUMO	TIM10 inh	PfHsp90 yeast 2	tim10-1 confirm
N#C/C(=C\c1c[nH]c2ccccc12)c1nnc2n1CCCCC2	11.7	10.2	-0.5	3.3	-0.6	x
[O-][n+]1c2ccccc2c2n1CCCN=C2c1ccc(Cl)cc1	20.1	21.9	-17.9	19.4	x	x
CCCCCCCC1CC(=O)C=C(C)C1C(=O)OCC (centres undefined)	25.2	24.6	48.2	19.9	x	x
CC1CCC/C(=N\NC(=S)NCc2ccccc2)C1 (centres undefined)	40.8*	34.7	0.1	28.1	2.6	31.6*
C/C=C(/C)C(=O)O[C@@H]1c2c(ccc3ccc(=O)oc23)OC(C)(C)[C@@H]1OC(C)=O	21.1	42.6	47.8	17.6	38.5	x
O=C(Nc1ccccc1)C1CC2CCC1C2 (centres undefined)	-5.5	21.2	-16.6	6.4	-5.0	x
COc1ccc(N=c2scc(-c3ccc(OC)cc3)n2CCO)cc1	40.7*	40.6	13.0	9.1	11.9	25.1
Cc1cccc(NC(=O)C2CCN(C(=O)c3ccc(Cl)cc3)CC2)n1	7.4	10.8	7.8	1.7	x	x
CCOC(=O)/C(C#N)=C\c1ccc(O)c(OC)c1	42.0*	26.5	28.6	39.1	-13.6	34.5*
COc1ccc(-c2cc(C3CC3)nc3sc(C#N)c(N)c23)cc1	44.3*	47.2	-30.8	35.2	-0.7	56.7*
CCc1cccc(CC)c1NC(=O)c1ccccc1	10.6	3.9	4.0	9.1	-9.9	x
COc1ccc(C(=O)N[C@H](C(=O)NCCCSc2ccccc2)C(C)C)cc1	-9.7	2.9	5.3	-7.1	-1.4	x
CN(C(=O)COC(=O)Cn1cnc2ccccc21)C1CCCCC1	-10.5	-5.8	-15.2	-5.4	x	x
N#CC1CC(c2ccccc2)Nc2cc(Cl)ccc2N1 (centres undefined)	21.2	23.0	-22.8	17.9	14.2	x
COc1ccc2[nH]c(=O)cc(C(=O)O)c2c1	14.7	5.0	-1.4	6.3	26.6	x
N/C(=N\OC(=O)C12CC3CC(CC(C3)C1)C2)c1cccnc1	35.1	38.0	18.4	33.5	9.5	x
COc1cc2c3c(c1)/C(=C1/SC(NC(C)=O)=NC1=O)C(=O)N3C(C)(C)C=C2C	62.5*	45.1	-5.6	29.8	35.3	56.2*
O=C(Cc1ccccc1)N/N=C/c1ccc2cccc(O)c2n1	46.9*	47.8	3.6	20.0	-0.1	34.5*
O=C(COc1ccc([N+](=O)[O-])cc1)Nc1nc(-c2ccccn2)cs1	41.7*	38.4	x	0.0	x	13.0
O=C(Nc1ccccc1N1CCOCC1)c1ccc2ccccc2n1	40.9*	25.6	x	15.3	x	26.6
COc1ccc(C(=O)CN(C(=O)c2ccc(Cl)cc2)N2C(=O)C3CCCCC3C2=O)cc1 (centres undefined)	47.1*	35.1	-3.8	26.2	x	24.2
Nc1ccccc1N=c1ssnc1Cl	x	x	x	x	6.3	x
COc1cccc(-c2nc(=S)c3c(n2Cc2ccco2)CCCC3)c1	42.0*	16.5	-5.6	20.1	-24.8	40.1*
Cc1cc2ncn(/N=C/c3ccc(-c4ccccc4)o3)c2cc1C	46.5*	-10.1	-2.5	30.2	x	16.7
CCOC(=O)c1c(NC(=O)CSc2nnc(-c3ccco3)o2)sc(C)c1C	41.5*	23.9	-18.6	22.1	-13.1	16.8
